HPGD block = blocks human HPGD enzyme activity; P15428; purified HPGD, NADH fluorescence kinetic, PGE2 substrate; Potency, µM, inactives show at the highest dose activity change, negative = inhibition, hits mostly inhibitors; 4.3% of 150,000 active; AID 894; further: potency means the concentration at half of the fitted maximal effect
Target sequence (P15428 whole entry, looked up): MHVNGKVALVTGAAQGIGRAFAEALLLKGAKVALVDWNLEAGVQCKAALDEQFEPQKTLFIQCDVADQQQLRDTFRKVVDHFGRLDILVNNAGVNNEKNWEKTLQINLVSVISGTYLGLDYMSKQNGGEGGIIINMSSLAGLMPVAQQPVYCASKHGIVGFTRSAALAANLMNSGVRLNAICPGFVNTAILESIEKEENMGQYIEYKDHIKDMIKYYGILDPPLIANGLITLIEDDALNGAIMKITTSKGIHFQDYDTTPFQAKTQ
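NADH formation kinetics: reaction with 30 uM PGE2 and 1 mM NAD+ (final), 20 nM enzyme, Tris-HCl pH 8 with Tween 20, after 15 min compound preincubation at room temperature. Fluorescence change, last versus first of five reads.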
IMPase cell inh = cell-permeable inhibitors of inositol monophosphatase (IMPase); inhibition (IP1 accumulation), % at 46.1 µM; CHO-M1 cells, IP1 accumulation, HTRF TR-FRET ratio; 120,000 tested, under 10 active; active means well fitted curve in the direction sought with a large enough effect in the signal ratio, not every such curve was filed as active; inconclusive means small, poorly fitted or top-dose-only effect, or a change in a side signal; inactive means no such curve, though single readings can be large or run the other way; the % refers to the signal ratio;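 further: cells stimulated with carbachol in lithium chloride buffer; plate controls were DMSO basal wells for no effect and reference inhibitor wells for full effect; higher means more IMPase inhibition seen as more IP1 and lower FRET ratio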
Target sequence (P97697 whole entry, looked up): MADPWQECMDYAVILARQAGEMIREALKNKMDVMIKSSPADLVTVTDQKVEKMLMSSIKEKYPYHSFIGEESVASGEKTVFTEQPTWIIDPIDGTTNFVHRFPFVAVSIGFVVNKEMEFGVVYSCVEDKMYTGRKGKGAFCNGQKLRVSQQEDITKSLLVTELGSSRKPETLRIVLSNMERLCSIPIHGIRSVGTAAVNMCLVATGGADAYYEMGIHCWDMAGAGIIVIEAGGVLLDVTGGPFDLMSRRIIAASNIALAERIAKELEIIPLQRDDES
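Cellular IMPase inhibition is scored as a rise in cytosolic IP1, detected by competitive TR-FRET between d2-labelled IP1 and a europium anti-IP1 antibody. M1-expressing CHO cells were stimulated with carbachol for 30 min at 37C, with lithium (50 mM LiCl) present in the buffer.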
ALDH1A1 block = inhibitors of human aldehyde dehydrogenase 1A1; 7.3% of 220,000 active; P00352; AID 1030; Purified ALDH1A1, NADH fluorescence, propionaldehyde substrate; Potency, µM (top dose mostly 75.3 µM), inactives show at the highest dose activity, negative = inhibition, hits mostly inhibitors;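 further: potency means the concentration at half of the fitted maximal effect; plate controls were no enzyme wells and a reference inhibitor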
Starred values were filed as active, the others as inactive; ? = inconclusive; . = no result shown. An excerpt weighted towards active compounds, which were near 9% of everything screened. Unless noted, the call rests on the fitted dose curve; in most records, active means well fitted inhibition curve with a large enough effect (not every such curve was filed as active); inconclusive means small, poorly fitted or top-dose-only effect, or another doubt; inactive means no such curve, though single readings can be large or run the other way. Unless noted, on the % scale 0 is the no-effect control and ±100 the full control effect.

SMILES | HPGD block | IMPase cell inh | ALDH1A1 block
Cc1sc2nc(CN3CCOCC3)nc(NS(=O)(=O)c3ccccc3)c2c1C | -12.3% | -5.7 | ?
CN(C)C(=O)CN1CCN(C(=O)CCl)CC1 | . | . | 2.82µM*
COc1cccc(C2C3=C(N=C4SCC(=O)N42)c2ccccc2CC3)c1OC (stereo not given) | -17.8% | 12.0 | ?
Cc1ccc(S(=O)(=O)/C(C#N)=C/c2c(N3CCC(C(N)=O)CC3)nc3ccccn3c2=O)cc1 | 25.1µM* | 7.1 | ?
Cc1ccc(S(=O)(=O)NCCSc2nnnn2C)cc1 | -1.9% | 1.6 | ?
Cc1sc(NC(=O)Nc2ccccc2)c(C(N)=O)c1C | . | . | 12.6µM*
C/C(=N\Nc1ccc(C(=O)O)cc1)c1nc2ccccc2n1C | 15.8µM* | -10.6 | 4.9%
CCOCCCNS(=O)(=O)c1ccc(OC)c(Cl)c1Cl | -14.4% | 17.7 | 2.24µM*
COCCn1c(-c2ccccc2F)n[nH]c1=S | -23.2% | -0.1 | ?
CCOC(=O)c1c(C)cc(OC)cc1O | ? | . | -12.7%
Cc1ccccc1C(=O)NNC(=O)CSc1nnc(-c2ccncc2)n1-c1ccccc1 | 2.1% | . | 6.8%
O=C(N/N=C/c1cccc(O)c1)c1ccc(COc2ccc3c(c2)CCC3)o1 | -15.7% | 5.5 | -9.8%
O=C(Nc1ccccc1C(=O)NC(Cc1ccc(O)cc1)C(=O)O)c1ccccc1 (stereo not given) | . | . | -6.3%
COC(=O)Cn1c(O)c(N=NC(=O)c2ccc3c(c2)OCO3)c2ccccc21 | . | . | 1.78µM*
Cn1c(Cn2nnc3ccccc32)nnc1SCC(=O)N1c2ccccc2CCc2ccccc21 | -0.8% | 9.4 | 8.91µM*
O=C(C(Cc1ccccc1)n1cccc1)N1CCN(c2ccccc2)CC1 (stereo not given) | -11.1% | 10.4 | -7.7%
CC(=O)Nc1ccc(S(=O)(=O)N(Cc2ccco2)CC2CCCO2)cc1 (stereo not given) | -23.6% | 4.2 | 12.6µM*
Fc1cccc(Cc2noc(CN3CCCN(C4Cc5ccccc5C4)CC3)n2)c1 | . | . | 3.55µM*
N#Cc1c(-n2cccc2C=O)sc2c1CCCC2 | . | . | 31.6µM*
CCCCCCS(=O)[C@H]1CS(=O)(=O)C[C@@H]1S(=O)CCCCCC (stereo not given in full) | 12.6µM* | -9.0 | ?
O=C1CCN(N=Nc2cccc(Cl)c2)N1 | ? | 1.6 | 20µM*
NS(=O)(=O)c1cc2c(cc1Cl)N[C@@H]([C@@H]1C[C@@H]3C=C[C@H]1C3)NS2(=O)=O | -1.0% | 3.3 | 4.1%
O=[N+]([O-])c1ccc(N2CCOCC2)nc1 | ? | 4.6 | ?
CC1=C(C#N)C(=O)NC(=O)/C1=C\c1ccc(-c2ccc(C)cc2[N+](=O)[O-])o1 | . | . | 12.6µM*
COc1ccccc1-c1nnc2sc(C3CCCCC3)nn12 | 28.2µM* | 7.6 | -10.6%
SMILES | HPGD block | IMPase cell inh | ALDH1A1 block
C=CCN(C(=O)Nc1ccc(Cl)cc1)C1CC(=O)N(c2ccc(OC)cc2)C1=O (stereo not given) | -12.6% | 5.9 | -1.5%
CN(C1=C(NC(=O)c2ccccc2)C(=O)c2ccccc2C1=O)C1CCS(=O)(=O)C1 (stereo not given) | -27.3% | . | ?
CC(=O)OCC(=O)Nc1ccc([N+](=O)[O-])cc1Cl | . | . | 8.0%
CC(C)CN=C(NS(=O)(=O)c1ccccc1)C(Cl)(Cl)Cl | -7.2% | . | -11.1%
O=C(COC(=O)c1c(Cl)cccc1Cl)NC1CCCCC1 | . | . | 0.2%
O=C(O)CC/C=C\C[C@@H]1CO[C@H](c2ccccc2Cl)O[C@@H]1c1ccccc1O | -2.9% | 3.2 | 0.3%
COCC(C)NC(=O)c1cnn2c(C(F)F)cc(-c3ccccc3)nc12 (stereo not given) | . | 10.9 | .
C=CCN(c1ccc(C(=O)N2CCCC2)cc1)S(C)(=O)=O | 20µM* | 0.6 | -7.9%
O=c1[nH]c2cc(NCCO)c([N+](=O)[O-])cc2[nH]1 | . | . | -2.3%
Cc1cc(F)c(Nc2ncnc3cc(OCc4ccccc4)ccc23)cc1O | -19.7% | . | -12.2%
Cc1[nH]nc2c1/C(=N\O)CCC2 | . | . | -1.0%
O=C(c1ccc(Cn2c(=S)[nH]c3ccc(Br)cc3c2=O)cc1)N1CCN(C2CCCCC2)CC1 | . | . | -0.7%
CCCc1cc(-c2n[nH]c(=S)n2C(C)c2ccccc2)cs1 (stereo not given) | 12.6µM* | 7.0 | ?
Cc1cc(-c2ccn[nH]2)c(C)s1 | . | . | 4.8%
Cc1ccc(C(=O)c2no[n+]([O-])c2C(=O)c2ccc(C)cc2)cc1 | 20µM* | . | 0.501µM*
O=C(NCCc1ccccn1)C(F)(F)C(F)(F)C(F)(F)C(F)(F)C(F)(F)C(F)(F)C(F)(F)C(F)F | -23.6% | 7.9 | -2.7%
CC(O)C(=O)O (stereo not given) | -2.9% | . | -1.5%
COc1ccc(C(c2nnnn2CCc2ccccc2)N2CCN(C3CCCC3)CC2)cc1 (stereo not given) | . | 14.2 | -5.8%
COC(=O)Cc1csc(NC(=O)CSc2nnc3ccccn23)n1 | . | . | 2.6%
CCN(CC)c1ccc(N=Cc2ccc([N+](=O)[O-])o2)cc1 | -10.9% | . | ?
O=C(c1ccco1)c1cn(CC(=O)N2CCCc3ccccc32)c2ccccc12 | ? | 5.6 | ?
Cc1ccc(NS(=O)(=O)c2cc(C(=O)O)ccc2Cl)c(C)c1 | -9.3% | 2.8 | -3.8%

Compound activity (PubChem BioAssay)
